HSP90 inh: HSP90 inhibitors, primary screen, cell lysate, luminescence; AID 1789, 2009; Rabbit reticulocyte lysate, luciferase refolding luminescence, 3 h; Heat shock protein HSP 90 (rabbit reticulocyte lysate; luciferase refolding); 290,000 tested, 0.91% active; inhibition, % at 5.6 µM;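 active = inhibition above the screen-wide mean plus 3 SD, computed separately per campaign, cut at about 16% in these data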;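 also: 0% = DMSO wells and 100% = 60 µM geldanamycin wells; inhibitors lower the luminescence because luciferase stays unfolded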
TWEAK Fn14 block: inhibitors of TWEAK-Fn14 signaling, primary screen, luciferase reporter cells, uHTS; TWEAK-stimulated Fn14 reporter cells, luciferase luminescence, 8 h; inhibition, % at 10 µM; 360,000 tested, 2% active; in the data active = inhibition above about 50%
TROY signal inh: inhibitors of TROY-driven NF-kB signaling, primary screen, Q293 LMP1-TROYcd cells, NF-kB luciferase, uHTS | 360,000 tested, 0.98% active | inhibition, % at 10 µM | Q293 LMP1-TROYcd NF-kB luciferase reporter, 4 h | AID 1347056, 2019;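 active = compounds whose plate-normalised and pattern-corrected inhibition of the luciferase reporter signal at the single screening dose is 50% or more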
LGR2 antag: inhibitors of bursicon-induced LGR2 CRE-luciferase signal, primary screen, cell-based, HEK293, CRE-luciferase reporter, bursicon stimulation. Drosophila bursicon receptor LGR2 (rickets). bursicon-stimulated, 4 h. inhibition, % at 9.99 µM. 380,000 tested, 0.35% active;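 active = drop in luminescence signal, shown as inhibition above about 50% in the replicate tests, limit read from the data, passing the limit was not always enough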;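 also: agonist challenge used bursicon conditioned medium at about half maximal strength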
* hit, by the source's call; ? = inconclusive; · = no result shown; ! = not active in a repeat. Sampled rows, rich in hits. Any-hit rate of the full collection: about 2.2%.

SMILES | HSP90 inh | TWEAK Fn14 block | TROY signal inh | LGR2 antag
CCOC(=O)c1ccc(Nc2cc(C)nc(-c3ccccc3)n2)cc1 | -4 | 12 | 71* | 1
CC1OC(CC(=O)O)CC2=C1C(=O)c1c(O)cccc1C2=O (stereo not drawn) | · | 106* | 64* | 99*
CCS(=O)(=O)N1CCN(C(=O)c2ccco2)CC1 | -3 | 7 | -15 | 6
C[C@H](CO)N1C[C@H](C)[C@H](CN(C)C(=O)Nc2cccc3ccccc23)Oc2c(NC(=O)c3nc4ccccc4s3)cccc2C1=O | · | · | · | 3
NCCc1c(-c2ccccc2)n(-c2ccccc2)c2ccccc12 | 4 | -22 | -14 | 58*
CN1[C@@H]2c3ccc(-c4cccc(F)c4)c(=O)n3C[C@H]1[C@H](CO)[C@H]2C(=O)N1CCCCC1 | · | · | · | -9
O=C(O)C[C@H]1C=C[C@H](NC(=O)CCN2CCCCC2)[C@@H](CO)O1 | · | · | · | 17
CS(=O)(=O)Nc1ccc2c(c1)[C@H]1C[C@@H](CC(=O)NCc3cccnc3)O[C@@H](CO)[C@H]1O2 | · | · | · | -1
Cc1ccc(OCC(=O)N/N=C\c2ccc(-c3cccc(C(=O)O)c3)o2)c(C)c1 | 4 | -21 | -70 | -14
O=C(C[C@@H]1C[C@H]2c3cc(NC(=O)c4ccc5c(c4)OCO5)ccc3O[C@H]2[C@@H](CO)O1)NCc1ccc(Oc2ccccc2)cc1 | · | · | · | 53*
CCOc1cc(/C=C(\C#N)C(=O)Nc2cccc(C(=O)O)c2)cc(Br)c1OC(=O)c1ccc(OC)cc1 | -1 | 10 | 62* | -6
C(=C\c1ccccc1)/CN1CCN(C(c2nnnn2-c2ccc3c(c2)OCCO3)C2CC2)CC1 (stereo not drawn) | · | 58* | 22 | -16
C[C@H](CO)N1C[C@H](C)[C@@H](CN(C)Cc2ccc3c(c2)OCO3)OCCCC[C@H](C)Oc2ccc(NC(=O)C3CCCCC3)cc2C1=O | · | · | · | -23
CC(C)(C)[S@](=O)N1Cc2cc(C(=O)N[C@H]3CCN(Cc4ccccc4)C3)nc(-c3cccc(-c4cccnc4)c3)c2[C@@H]1CCO | · | · | · | 1
O=C(/C=C/Nc1ccc(F)cc1F)c1cccs1 | -3 | 60* | 10 | 79*
CCOc1cc(N(CC)CC)ccc1/C=C(/C#N)c1nc2ccccc2[nH]1 | 18* | 69* | 60* | ·
OCCc1ccccc1 | · | · | · | -17
C=CCNc1ncnc2ccccc12 | -2 | 41 | 50* | ·
Cn1c(NCCO)nc2c1c(=O)n(Cc1cccc(Cl)c1)c(=O)n2C | 1 | -19 | -7 | -5
Cc1cc(C)c2c(N)c(-c3nc4ccccc4[nH]3)sc2n1 | -4 | -15 | -19 | ·
Cc1nc2ccccn2c1-c1ccnn1S(=O)(=O)c1ccc(F)cc1 | 1 | 52* | 16 | 14
CCOC(=O)C1CCN(CC(=O)Nc2c(C(=O)OC)[nH]c3cccc(Cl)c23)CC1 | -2 | -1 | 7 | ·
Cc1ccc(C(=O)c2no[n+]([O-])c2C(=O)c2ccc(C)cc2)cc1 | 2 | 53* | -9 | -14
CCCCCCCCn1c2c(c(=N)c3ccccc31)CCC2 | 0 | 71* | 47 | ?
O=[N+]([O-])c1ccc(-n2nnnc2-c2ccccc2)c([N+](=O)[O-])c1 | -1 | 87* | 17 | 40
SMILES | HSP90 inh | TWEAK Fn14 block | TROY signal inh | LGR2 antag
CN1CCN(C(=O)/C(=C/c2ccc([N+](=O)[O-])cc2)NC(=O)c2ccccc2)CC1 | -4 | 54* | 3 | -7
Cn1c(=NC(=O)c2ccccc2[N+](=O)[O-])sc2cc(S(C)(=O)=O)ccc21 | 2 | 51* | 7 | 12
C(=N\Nc1nc2ccccc2[nH]1)/c1cccc2nccnc12 | 2 | 3 | -19 | -6
CN1C(=O)c2cc(NC(=O)NC3CCCC3)ccc2OC[C@@H]2O[C@H](CC(=O)NCC3CC3)CC[C@@H]21 | · | · | · | -15
Cc1ccc(-c2cnc3c(Cl)c(C)nn3c2)cc1 | 6 | 75* | 10 | 57*
C=CC(C)(C)c1c(O)c(CC=C(C)C)c(O)c2c(=O)c3ccc(O)c(O)c3oc12 | · | 76* | 46 | ·
O=C1ON=C(c2ccccc2)/C1=C/c1ccc(-c2ccccc2[N+](=O)[O-])o1 | 0 | 95* | -2 | -2
O=C(C[C@@H]1CC[C@@H](NC(=O)CCN2CCCCC2)[C@@H](CO)O1)NCc1ccc(Cl)c(Cl)c1 | · | · | · | 0
Cc1cc2nc(N3C(=O)CNC3=S)sc2cc1C | 3 | 90* | 63* | ?
C[C@@H]1CN([C@@H](C)CO)C(=O)Cc2cc(NC(=O)c3ccncc3)ccc2O[C@@H]1CN(C)C(=O)Nc1ccccc1 | · | · | · | 2
Cc1ccc2nc(-c3sc4nc(C)ccc4c3N)[nH]c2c1 | 12 | 71* | 25 | ·
CC(C)CCn1cnc2c(sc3nc4c(cc32)CSC(C)(C)C4)c1=O | 8 | 68* | 67* | 13
CCCN1CCC(=NNc2ccc(C(=O)O)cc2)CC1 | -1 | 52* | 41 | 2
COc1ccc(/C(C)=N/Nc2ccc(C(=O)O)cc2)cc1OC | 26* | 19 | 20 | -55
CC(=O)c1cccc(NC(=O)CSc2nc(C3CC3)nc3ccccc23)c1 | 3 | 58* | 40 | 14
Cc1cc(/C=C(\C#N)C(=O)Nc2ccc(F)cc2)c(C)n1-c1ccc(N2CCOCC2)c([N+](=O)[O-])c1 | 2 | 53* | 38 | 1
COC(=O)c1ccc(/C=C/c2nc3ccccc3c(=O)[nH]2)cc1 | 8 | 34 | -3 | -50
CCOC(=O)N1CCN(C(=O)C2CC(=O)N(Cc3ccc(OC)cc3)C2)CC1 (stereo not drawn) | 2 | 72* | · | ·
Cc1ccsc1/C=N/NC(=O)c1ccc2c(c1)OCCO2 | 12 | 70* | 7 | ?
N/C(=N\OC(=O)Cc1ccc(-c2ccccc2)cc1)c1ccccn1 | 2 | 70* | 70* | ·
CC(C)C(NC(=O)CN1C(=O)c2ccccc2S1(=O)=O)C(C)C | 2 | 0 | -21 | -19
Cc1noc(C)c1NC(=O)N(C)C[C@@H]1OCCCC[C@H](C)Oc2ccc(NC(=O)c3ccccc3)cc2C(=O)N([C@H](C)CO)C[C@H]1C | · | · | · | -8
Cc1noc(C)c1S(=O)(=O)Nc1ccc2c(c1)C(=O)N([C@H](C)CO)C[C@@H](C)[C@H](CN(C)C(=O)Nc1cccc3ccccc13)O2 | · | · | · | 5
CN(CCC#N)c1ccc(/C=C(\C#N)c2ccccn2)cc1 | 2 | 52* | 40 | 73*
C[C@@H]1CN([C@@H](C)CO)C(=O)c2cc(NC(=O)Cn3cnnn3)ccc2O[C@@H]1CN(C)Cc1ccc(Oc2ccccc2)cc1 | · | · | · | -17
COC(=O)N(C)C[C@@H]1OCc2ccccc2-c2ccccc2C(=O)N([C@@H](C)CO)C[C@@H]1C | · | · | · | -9
COc1ccc2c3c([nH]c2c1)[C@H](CO)N(CC1CC1)CC31CCN(S(=O)(=O)c2cccc(F)c2)CC1 | · | · | · | 10
Cc1nc2cc(NCc3nc4ccccc4n3Cc3ccccc3)ccc2n1C | 16* | 90* | 87* | ·

Source: PubChem BioAssay (several laboratories)
